Compound activity as filed in PubChem BioAssay.
MCF10A rerep: A quantitative high throughput screen for small molecules that induce DNA re-replication in MCF 10a normal breast cells | MCF 10A DNA re-replication, Hoechst nuclear intensity, 48 h | Potency, µM (top dose mostly 46.1 µM), hits mostly activators | hit rate 2.9% among 350,000 | AID 624296, 2012; also: nearly all actives have a fitted effect of over 50% in size
AT treatment: qHTS Assay for Identifying a Potential Treatment of Ataxia-Telangiectasia | F2112 A-T fibroblasts, KAP-1 phosphorylation AlphaLISA; neocarzinostatin DNA damage 30 min before lysis | hit rate 0.19% among 320,000 | Potency, µM (doses to about 57.5 µM), most hits filed as activators | AID 485349, 2010; also: nearly all actives have a fitted effect of over 45% in size
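hTERT-immortalized A-T patient fibroblasts (F2112), 500 cells/well in OPTI-MEM, 1% FBS, got compounds for 60 min, then NCS for 30 min at 37C. Lysates were then assayed for phospho-KAP-1 by AlphaLISA (anti-pKAP1 donor, anti-KAP1 acceptor beads), 6 hr at 25C.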
Mito fusion yeast: qHTS Assay for Small Molecule Inhibitors of Mitochondrial Division or Activators of Mitochondrial Fusion. S. cerevisiae fusion-defective mutant growth rescue, CellTiterGlo 48 h. Potency, µM (highest dose often 46.1 µM), usual class: activators. hit rate 0.23% among 320,000. AID 485298, 2010; also: nearly all actives have a fitted effect of over 45% in size
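Read-out: ATP-based luminescence (CellTiterGlo, 10 min ambient) reporting growth of fusion-defective ts yeast after 48 hours at 37C on glycerol/ethanol YPEG medium in the presence of compound.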
a7 integrin act: qHTS for Activators of Integrin-Mediated Alleviation for Muscular Dystrophy; alpha7betagal myoblasts, beta-gal FDG fluorescence, 48 h; Potency, µM (top dose mostly 38.3 µM), most hits filed as activators; hit rate 0.064% among 350,000; also: nearly all actives have a fitted effect of over 60% in size
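alpha7betagal+/- myoblasts (passage 13, 250/well) treated 48 h at 37C with compounds at 1:260 dilution of DMSO stock. Lysed, then beta-galactosidase activity read as FDG fluorescence (ex 480/em 540) after 30 min, with pre-read for autofluorescence.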
SW480 rerep: A quantitative high throughput screen for small molecules that induce DNA re-replication in SW480 colon adenocarcinoma cells; hit rate 1.8% among 340,000; SW480 DNA re-replication, Hoechst DNA content imaging, 48 h; Potency, µM (series often up to 46.1 µM), most hits filed as activators; also: nearly all actives have a fitted effect of over 55% in size
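250 cells/well; 23 nL cpd via pin tool; 48 hr, 37 C, 5% CO2; Hoechst 40 min; imager read of total nuclear intensity, ex 405/em 500-530 nm.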
A number is an active result; i = inactive; ? = inconclusive; nt = not tested or not shown; ! = a repeat was not active; [ ] = another dose, or the depositor's remark. Compounds with a hit are over-represented: about 4.2% of the library has one in this group of screens. Calls follow the shape of the dose curve; as a rule, active = well fitted activation curve with a large enough effect; inconclusive = small, poorly fitted or top-dose-only effect; inactive = no such curve, though single readings can be large or run the other way.

SMILES	MCF10A rerep	AT treatment	Mito fusion yeast	a7 integrin act	SW480 rerep
CCOC(=O)c1oc2ccc(S(=O)(=O)n3nc(-c4ccccc4)cc3N)cc2c1C	i	i	i	i	i
CSC(=S)N/N=C/c1ccccc1	i	i	i	i	i
Cc1ccc(NC(=O)/C(C#N)=C(\N)C(Cl)(Cl)Cl)nc1	18µM	i	i	i	i
CCN(CC)c1ccc(N=Cc2ccc([N+](=O)[O-])o2)cc1	23.1µM	i	i	i	2.31µM
Cc1cc(C)cc(OCC(O)CN2CCN(Cc3ccc4c(c3)OCO4)CC2)c1 (stereo not drawn)	16µM	i	i	i	i
CCN(Cc1ccccc1)C(=O)c1ccc(Cl)cc1[N+](=O)[O-]	i	i	i	i	i
O=C(C[n+]1cc(-c2ccccc2)n2c1CCC2)Nc1nc(-c2ccccc2)cs1	i	i	i	i	i
CCC(=O)N(C)C[C@H]1Oc2ncc(C#Cc3cccnc3)cc2C(=O)N([C@@H](C)CO)C[C@@H]1C	nt	nt	nt	i	nt
O=c1[nH]c(=O)c2nc3c4ccccc4c4ccccc4c3nc2[nH]1	2.6µM	i	i	i	?
Cc1cccn2c(=O)c3cc(C(=O)NCc4ccco4)c(=N)n(C(C)C)c3nc12	i	i	i	i	?
CCC(=O)Nc1cccc(-c2nc3ccc(C)cc3o2)c1	i	i	i	i	i
O=C1CC(c2cc(F)ccc2F)c2cc3c(cc2N1)CCC3 (stereo not drawn)	?	i	7.1µM	i	?
OCC1OC(O)C(O)C(O)C1O (stereo not drawn)	i	nt	nt	nt	i
COc1cccc(C2C(C(=O)Nc3ccc(C)cc3C)=C(C)Nc3ncnn32)c1OC (stereo not drawn)	i	i	i	i	i
CCOC(=O)C1CCN(C(=O)c2cccc(N3C(=O)NC4CC3(C)Oc3ccc(C)cc34)c2)CC1 (stereo not drawn)	i	i	i	i	i
CCNc1nc2c(c(=O)[nH]c(=O)n2C)n1CCCc1ccccc1	i	i	i	i	i
CN(CC1CCCN(CCc2ccccc2F)C1)C(=O)c1cc2ccccc2o1 (stereo not drawn)	nt	nt	nt	i	nt
Cc1nc(SCC(=O)Nc2cc(C(N)=O)cc(C(N)=O)c2)c2c(C)c(C)sc2n1	i	35.5µM	i	i	i
Cc1ccc(C)c(N(CC(=O)N/N=C/c2ccc(-c3ccc([N+](=O)[O-])cc3)o2)S(=O)(=O)c2ccccc2)c1	i	i	i	i	i
O=[N+]([O-])c1ccc(S(=O)(=O)c2cccc(C(F)(F)F)c2)nc1	5.2µM	nt	nt	i	4.1µM
CCCCCCc1cc2cc(/C(N)=N/NC(=O)c3ccncc3)c(=O)oc2cc1O	1.3µM	i	i	nt	1.6µM
CCN(c1ccccc1)S(=O)(=O)c1cccc(C(=O)NCCN2CCOCC2)c1	i	i	i	i	i
CCOc1ccc(N(CC(=O)NC2CCCCC2)S(=O)(=O)c2ccccc2)cc1	i	i	i	i	i
C=CC[C@@H](CC(=O)N[C@@H](CO)Cc1ccccc1)C(=O)N[C@H](COC(=O)[C@@H](CC=C)CC(=O)OC(C)(C)C)Cc1c[nH]c2ccccc12	16µM	i	nt	i	?
Cc1ccc(Nc2c(-c3ccc(N4CCOCC4)cc3)nc3ncccn23)cc1C	?	i	i	i	23.1µM
SMILES	MCF10A rerep	AT treatment	Mito fusion yeast	a7 integrin act	SW480 rerep
O=C(CSCc1cc(=O)[nH][nH]1)Nc1ccc(F)cc1	i	i	i	i	i
CCOC(=O)C(=NC(C)C)NNc1cc(Cl)ccc1Cl	16µM	?	i	i	i
Cc1nc(Cc2nnc(SCC(=O)N3CCN(c4ccc(O)cc4)CC3)o2)cs1	i	i	i	i	2.1µM
COc1cc2c(cc1OC)C(=O)N1[C@H]3c4cc(Cl)ccc4OC[C@@H]3[C@H](c3ccccc3)[C@]1(C)C(=O)N2	9.2µM	i	i	i	?
Cc1cc(C)c2nc(NNC(=O)c3cc(-c4cccs4)nc4ccccc34)sc2c1	?	i	i	i	?
O=C1Cc2ccccc2Sc2cc(OCCCN3CCCCC3)ccc21	?	i	i	i	23µM
CCCCCOC(=O)c1[nH]c2c(c1C)C(=O)C(C(=O)OC)C(C)C2 (stereo not drawn)	21µM	nt	i	i	?
COC(=O)c1cc(=O)n(Cc2cccs2)c(=Nc2ccc(F)cc2)s1	i	i	i	i	i
